SMILES strings stand for the structures.

The source of these data is ChEMBL document CHEMBL3988442, “University of Dundee, Small-Polar-MMV Screening Library” (2021).

The target of assay [1] is T1, Aspartate--tRNA(Asp/Asn) ligase (Mycobacterium tuberculosis (strain ATCC 25618 / H37Rv)) (UniProt P9WFW3). Also: in the data most compounds retested in dose-response had high values.
T1 sequence (whole entry): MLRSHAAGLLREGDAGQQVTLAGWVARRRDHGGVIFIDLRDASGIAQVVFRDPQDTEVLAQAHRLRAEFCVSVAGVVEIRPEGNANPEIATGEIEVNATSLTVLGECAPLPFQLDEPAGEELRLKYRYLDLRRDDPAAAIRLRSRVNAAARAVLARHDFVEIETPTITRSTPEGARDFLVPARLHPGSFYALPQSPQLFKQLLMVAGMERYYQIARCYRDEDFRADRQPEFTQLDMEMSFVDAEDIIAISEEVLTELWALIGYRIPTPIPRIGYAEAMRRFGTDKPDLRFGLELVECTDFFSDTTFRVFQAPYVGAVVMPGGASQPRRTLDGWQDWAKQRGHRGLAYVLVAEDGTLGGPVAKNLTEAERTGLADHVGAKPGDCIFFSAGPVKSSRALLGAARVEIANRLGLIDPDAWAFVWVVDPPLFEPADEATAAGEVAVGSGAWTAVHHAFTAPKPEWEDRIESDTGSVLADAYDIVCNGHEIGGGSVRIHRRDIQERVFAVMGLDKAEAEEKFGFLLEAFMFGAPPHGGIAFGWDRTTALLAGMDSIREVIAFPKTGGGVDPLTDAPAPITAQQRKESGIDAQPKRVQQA
The experiment in a line: Assay for Asp RNA synthetase-1 from Mycobacterium tuberculosis. Format: functional. More on the design: scale not given: direction of the effect not stated beside the values. To be noted: 30 µM.

In assay [2] the target is Shiga toxin 2 (Escherichia coli O157:H7) (UniProt P09385+P09386). The experiment in a line: E. coli 0.157:H7 Shiga Toxin SOP - stx2 screening assay. Format: functional. Also noted: scale not given: direction of the effect not stated beside the values. To be noted: 30 µM.

Regarding `CC1(C(=O)N2CCOCC2)CN(Cc2ccccn2)CCO1` (configuration not stated), the Percent Effect in assay [1] is 8.77%; in assay [2], -6.1%.
Consider `c1cnnc(N2CCCC2CNCc2cnc(N3CCCC3)nc2)c1` (configuration not stated), for which the Percent Effect in assay [1] is 0.626%; in assay [2], -6.77%.
Turning to `Cn1ccnc1CN1CCC2(CC1)CC(NC(=O)c1ccccn1)CO2` (configuration not stated), the Percent Effect in assay [1] was 2.38%; in assay [2], -19.4%.
On the same counts, the results for `CC(CNC(=O)c1ccc(Cl)cc1I)N1CCCC1` (configuration not stated) are -0.881% and -18.5%.
For the compound `CSc1ccc(C(CN)N2CCc3sccc3C2)cc1` (configuration not stated), the results for the Percent Effect in assay [1] and in assay [2] were -1.53% and -31.4%, respectively.
With `O=C(NCc1cc[nH]n1)N1CCCCC(N2CCCC2)C1` (configuration not stated), the Percent Effect in assay [1] is 2.84%; in assay [2], 14.9%.
On the same counts, the results for `CN(C)C(CNS(=O)(=O)c1ccc(F)cc1F)c1cccn1C` (configuration not stated) are 0.719% and -2.1%.
Take `CN1CCCc2cc(CNC(=O)c3ccncc3)ccc21`: the Percent Effect is -7.79% in assay [1] and -75.2% in assay [2].
The matching figures for `COc1c(CNC2CCN(C(=O)C3CC3)CC2)c(C(C)C)nn1C`: 1.69% and 29.5%.
On the same counts, the results for `Cc1ccc(N2CCCN(C(=O)c3c(C)oc(C)c3C)CC2)nn1` are 1.16% and -1.2%.
With `CC(c1nc(C2CC2)no1)N1CCN(Cc2ccccc2F)CC1` (configuration not stated), the Percent Effect in assay [1] is -7.52%; in assay [2], 8.03%.
As to `O=C(CCC1CC1)N1C[C@@H](CN2CCCC2)[C@@H](CO)C1`, the Percent Effect in assay [1] was 0.505%; in assay [2], -35.6%.
The matching figures for `CCN1CCN(C(=O)C(C)N2CCN(Cc3nccn3C)CC2)CC1` (configuration not stated): 0.262% and -3.01%.
The matching figures for `CN(Cc1ccsc1)C(=O)c1cccc(S(=O)(=O)NC(C)(C)C)c1`: -1.73% and -33.3%.
As to `O=c1ccc(-c2cccs2)nn1CN1CCN(Cc2ccccc2)CC1`, the Percent Effect in assay [1] is -1.1%; in assay [2] it was 9.12%.
Take `CC(c1cccnc1)N(C)Cc1csc(-c2ccccn2)n1` (configuration not stated): the Percent Effect was -4.49% in assay [1] and -14.1% in assay [2].
For the compound `O=C(NCc1cnc2n1CCN(Cc1ccsc1)CC2)C1CCC1`, the Percent Effect in assay [1] was determined as 3.57%; in assay [2], 4.16%.
As to `COCCN(Cc1ccc(F)cc1Cl)C(=O)c1ccncc1`, the Percent Effect was -5.35% in assay [1] and 12% in assay [2].
For `Cc1occc1C(=O)N1CCOCC2(CCN(Cc3nccs3)C2)C1` (configuration not stated), the Percent Effect in assay [1] is -0.802%; in assay [2], -26.4%.
On the same counts, the results for `Oc1cc(CCC2CCCCN2)cc(-c2ccncc2)c1` (configuration not stated) are 2.44% and -42.2%.
Regarding `Cc1nc2ccccc2nc1CN(C)CC1CCCN1c1cccnn1` (configuration not stated), the Percent Effect in assay [1] was 1.76%; in assay [2], 22.3%.
Consider `CC(C)CC(=O)N1CCCn2cnc(CN3CCCC3=O)c2C1`, for which the Percent Effect in assay [1] was -3.68%; in assay [2] it was -15.8%.
`COc1ccc(CN(C)CC(=O)NC2(C)CCS(=O)(=O)C2)cc1F` (configuration not stated): the Percent Effect is 10.4% in assay [1] and -2.83% in assay [2].
In the case of `CC(=O)Nc1nc(C(=O)N2CCCC(n3nc(C)cc3C)C2)cs1` (configuration not stated), the Percent Effect in assay [1] is -0.815%; in assay [2] it was 10.8%.
Take `COc1c(CNC2CCN(C(C)(C)C)CC2)c(C(C)C)nn1C`: the results for the Percent Effect in assay [1] and in assay [2] were -0.618% and 30.9%, respectively.
Regarding `O=c1oc(-c2ccc(F)cc2)nn1CN1CCN(C2CCCC2)CC1`, the values for the Percent Effect in assay [1] and in assay [2] were 0.546% and -2.79%, respectively.
Turning to `COc1cccc(CNCc2nnc3n2CC(C(F)(F)F)CC3)c1` (configuration not stated), the Percent Effect in assay [1] is -0.0987%; in assay [2], -19.1%.
For the compound `COc1ncccc1CNC(=O)c1cccnc1O`, the Percent Effect in assay [1] was -1.39%; in assay [2], -17.1%.
On to `CN(C)C[C@H]1OC[C@@H]2CCN(S(=O)(=O)c3ccccc3)C[C@@H]21`, for which the Percent Effect is 4.96% in assay [1] and -1.44% in assay [2].
`O=C([C@H]1C[C@H]2OCC[C@H]2N(CCc2ccccc2)C1)N1CCCCO1`: the Percent Effect stood at 0.871% in assay [1] and 6.49% in assay [2].
For the compound `CCCS(=O)(=O)N1CCC2(CN(c3ccsc3)C(=O)CN2C)C1` (configuration not stated), the Percent Effect in assay [1] was -3.98%; in assay [2], -8.23%.
For `Cc1noc(C)c1CN1CCN(Cc2nccn2C)C(C)C1` (configuration not stated), the Percent Effect in assay [1] was -3.74%; in assay [2] it was 1.27%.
With `Cc1cc(C)n(CC(=O)N2CCC(c3nc(C)no3)CC2)n1`, the Percent Effect in assay [1] stood at 3.56%; in assay [2], 3.16%.
Regarding `CCN1CC2(CC1=O)CN(C(C)=O)CCN(C(=O)c1ccco1)C2` (configuration not stated), the figures for the Percent Effect in assay [1] and in assay [2] were -3.81% and -35.2%, respectively.
Consider `CC(NC(N)=O)C(=O)N(C)CCCc1cc(-c2ccccc2)no1` (configuration not stated), for which the Percent Effect in assay [1] worked out at 3.41%; in assay [2] it was 22.8%.
Take `O=C(c1cc(C2CC2)[nH]n1)N1CCCC(n2cncn2)C1` (configuration not stated): the results for the Percent Effect in assay [1] and in assay [2] were -3.08% and 12.1%, respectively.
With `COC(=O)N1CCc2ccc(NC(=O)c3cn(C)nn3)cc2C1`, the Percent Effect in assay [1] is -0.627%; in assay [2], -90%.
On to `Cc1ccccc1CN1CCN(Cc2nccn2C)CC1`, for which the Percent Effect was -1.8% in assay [1] and 13.3% in assay [2].
For the compound `CCOc1cc(C)nc(N2CCN(C(=O)c3ccc[nH]3)CC2)n1`, the Percent Effect in assay [1] was -0.0874%; in assay [2], 29.4%.
In the case of `CCN(CC1CCCO1)C(=O)Nc1ccc(F)cc1OC` (configuration not stated), the Percent Effect in assay [1] is -2.28%; in assay [2], -7.53%.
For `Cc1nc(CN2C(=O)CC[C@H]3[C@@H]2CCN3C(=O)c2ccsc2)cs1`, the figures for the Percent Effect in assay [1] and in assay [2] were -4.11% and -2.73%, respectively.
`CC[C@@H]1N(CC2CC2)CCC[C@]12CCC(=O)N2CCOC`: the Percent Effect in assay [1] is -4.31%; in assay [2] it was -1.83%.
In the case of `Cc1nc(CCNC(=O)NC2CCN(c3ncccn3)CC2)cs1`, the Percent Effect in assay [1] was -2.14%; in assay [2], -10%.
Regarding `CCN(C(=O)COC)C(c1cccnc1)c1cc(C)cc(C)c1` (configuration not stated), the figures for the Percent Effect in assay [1] and in assay [2] were 1.28% and -51.4%, respectively.
Regarding `Cn1nc(C2CCCN(C(=O)Cc3ccsc3)C2)c2nccnc21` (configuration not stated), the Percent Effect was -0.402% in assay [1] and 7.06% in assay [2].
The matching figures for `Cc1ccc(CN2CCc3ncnc(-c4cccnc4)c3CC2)o1`: 4.98% and 9.48%.
`O=C(CCNc1ncccn1)NCCc1ccn(-c2ccccc2)n1`: the Percent Effect is -3.01% in assay [1] and -46.2% in assay [2].
Regarding `OCCn1cc(CN2CCN(CCOc3ccccc3F)CC2)cn1`, the Percent Effect in assay [1] was -0.699%; in assay [2], 24.4%.
`O=C(NCCn1ccnc1)N1CCN(c2nccs2)CC1`: the Percent Effect in assay [1] is 2.45%; in assay [2] it was -47.2%.
`COc1cc(CNCc2c(C(C)C)nn(C)c2N(C)C)ccn1`: the values for the Percent Effect in assay [1] and in assay [2] were 0.522% and 22.2%, respectively.
The matching figures for `Cn1cc(CCC(=O)N2C[C@H]3CC[C@@H]2CN(Cc2ccccc2)C3)cn1`: 2.92% and -3.02%.
